# Screens deposited in PubChem by National Center for Advancing Translational Sciences (NCATS).
# LASV entry inh: blocks Lassa virus binding to or entry into cells | Lassa virus pseudotype entry inhibition, cell reporter | 300,000 compounds, 1.2% hits | Potency, µM (series often up to 37.9 µM), most hits filed as inhibitors; calls by dose curve; tested in HEK293 cells; further: nearly all actives have a fitted effect of over 50% in size
# FMDV antiviral: foot and mouth disease virus antiviral activity; FMDV antiviral cell-based qHTS; Potency, µM (top dose mostly 57.9 µM), actives largely listed as inhibitors; 410,000 compounds, 1.2% hits; calls by dose curve; tested in HEK293T cells; further: read-out not given here; nearly all actives have a fitted effect of over 45% in size
# HCMV inh: human cytomegalovirus inhibition; HFF cells, HCMV-luciferase reporter, 72 h; active compounds read low; activity change, negative = inhibition, % at 57.5 µM; 410,000 compounds, 4.5% hits; AID 1259415; in the data active means activity change below about -60%; inconclusive means no clear call, values can overlap the other calls; inactive means above about -39%
#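 Two-dose cell screen: HFF monolayers treated with compounds and infected with luciferase-expressing HCMV at 1 PFU/cell, 72 h at 37C, then lysed for luciferase measurement.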
# Vaccinia mCherry: inhibitors of vaccinia virus infection (mCherry reporter signal); Potency, µM (series often up to 36.5 µM), hits mostly inhibitors; AID 720579; 310,000 compounds, 0.63% hits; Vaccinia virus mCherry reporter infection, fluorescence; calls by dose curve; tested in A549 cells; further: nearly all actives have a fitted effect of over 35% in size
# Vaccinia Venus: inhibitors of vaccinia virus (Venus reporter); Vaccinia virus Venus reporter expression, fluorescence; Potency, µM (series often up to 36.5 µM), hits mostly inhibitors; 330,000 compounds, 0.46% hits; AID 720580; calls by dose curve; tested in A549 cells; further: nearly all actives have a fitted effect of over 30% in size
# MARV entry inh: Marburg virus entry inhibition. AID 540276. Potency, µM (series often up to 37.8 µM), most hits filed as inhibitors. Marburg virus pseudotyped entry inhibition, cell reporter. 300,000 compounds, 1.8% hits; calls by dose curve; tested in HEK293 cells
# A number is an active result; . = inactive; ? = inconclusive; / = no result given; [ ] = dose if it differs, or a comment. This is a sample that favours compounds with a hit; in the whole collection about 6.5% have one here.
SMILES,LASV entry inh,FMDV antiviral,HCMV inh,Vaccinia mCherry,Vaccinia Venus,MARV entry inh
O=c1[nH]c2c(-c3nc(-c4ccc(Cl)cc4)cs3)c(O)cn2c2ccccc12,/,/,/,.,.,/
COc1cc2c(cc1OC)C(C)N(C(=O)Nc1cc(C)cc(C)c1)CC2 (stereo not drawn),/,.,.,/,/,/
Nn1cnnc1N/N=C/c1ccc(F)cc1,/,.,.,/,/,/
CCCNC(=O)N1[C@@H]2CN(C(=O)Nc3ccccc3)c3ccccc3[C@@H]2[C@@H]1CO,/,/,.,/,/,/
O=C(Nc1ccc2c(c1)N(C1CCCC1)C(=O)c1ccccc1S2)c1ccc(F)cc1,?,.,?,.,.,/
COc1ccc(S[C@]2(C(=O)N3CCOCC3)CC(=O)N(c3ccc4ccccc4c3)[C@@H]2c2ccc(OC)cc2)cc1,/,/,.,/,/,/
Cc1cc2nc(-c3ccccc3Br)n(C(C(=O)NC(C)(C)C)c3ccccc3)c2cc1C (stereo not drawn),/,/,-98.9,/,/,/
COCCNC(=O)C1CCCN(Cc2ccc(-c3ccccc3)cc2)CC1 (stereo not drawn),/,.,.,.,.,/
Cc1cccn2c(=O)c3cc(C(=O)NCc4ccccc4)c(=N)n(CCCN4CCOCC4)c3nc12,/,.,.,/,/,/
O=C(CN1CCCCC1)Nc1cccc(Cl)c1Cl,.,.,.,.,.,.
O=C(NCc1ccco1)c1ccc(C(=O)NCc2ccco2)cc1,.,.,-68.7,.,.,.
CC(C)c1ccc(S(=O)(=O)c2cc3cc(Br)ccc3oc2=O)cc1,?,?,.,.,.,11µM
CCCCC/C=C\C\C=C/C=C/C=C/[C@@H](SCC(NC(C)=O)C(=O)O)[C@@H](O)CCCC(=O)O (stereo partly drawn),/,.[0.463 µM],/,.[0.293 µM],.[0.293 µM],/
Cc1ccc(S(=O)(=O)Nc2ccccc2C(=O)N2CCN(C)CC2)cc1,/,.,.,/,/,/
NS(=O)(=O)c1ccc(CCNC(=O)CCn2c(=O)c3cccn3c3cccnc32)cc1,.,.,.,.,.,/
CC1(C)C2CCC(C2)C1(C)NC(=O)CNCC1CCCCC1 (stereo not drawn),.,.,.,.,.,8.9µM
COc1ccccc1-n1cnnc1SCC(=O)Nc1cccc(S(=O)(=O)N2CCCCC2)c1,.,/,-67.9,/,/,.
O=C(C(Br)=Cc1ccccc1)c1ccccc1,?,25µM,-83,?,?,5µM
NC(=O)c1cc2c3ccccc3ccn2c1-c1ccccc1,/,.,-99,/,/,/
Cn1c(=O)n(C)c2cc([N+](=O)[O-])c(N3CCN(C(=O)c4ccccc4Cl)CC3)cc21,?,/,-78,.,.,?
CCCC(=O)NC(c1ccc(OC)c(OC)c1)c1c(O)ccc2ccccc12 (stereo not drawn),.,.,.,.,.,.
CC(C)C1Cc2ccccc2-c2[nH]c(=S)[nH]c(=O)c21 (stereo not drawn),.,.,?,.,.,.
CC[C@@]1(O)C(=O)OCc2c1cc1n(c2=O)Cc2cc3c(CN(C)C)c(O)ccc3nc2-1,/,.,-97,?,?,/
CC(=O)N[C@@H](C)C(=O)NCC1Cc2cccc(-c3ccccc3C(F)(F)F)c2O1 (stereo partly drawn),/,.,/,.,.,/
CCC(=O)OCCNc1cc(Sc2nc3ccccc3s2)c2nonc2c1[N+](=O)[O-],?,25.1µM,.,/,/,?
SMILES,LASV entry inh,FMDV antiviral,HCMV inh,Vaccinia mCherry,Vaccinia Venus,MARV entry inh
C[C@H]1CC[C@H]2C(=O)O[C@H](CO)CN2[C@@H]1c1ccc(Br)cc1,/,/,/,/,/,.
c1cc(-c2nc3ccccc3o2)nc(-c2nc3ccccc3o2)c1,/,/,/,/,/,.
CC1=CC(C)(C)N=C(Nc2nc(C)c3cc(C)cc(C)c3n2)N1,/,?,-96.6,/,/,/
Cc1ccc(NC(=S)/C(C#N)=C2/Nc3ccccc3S2)cc1,/,?,-78.9,?,?,/
Cc1cc(CNC(=O)COC(=O)Cn2[nH]c(=O)c3ccccc3c2=O)cc(C)c1O,.,.,-98,.,.,.
NC(c1ccc(F)c(F)c1)c1nc(-c2ccc3ccccc3c2)cs1 (stereo not drawn),/,.,-82.2,?,.,/
OCCN1CCN(c2ncnc3sc4c(c23)CCCC4)CC1,/,.,.,/,/,/
CN(C)c1ccc(/C=C/c2cc3ccccc3c[n+]2C)cc1,/,/,/,.,.,/
CCn1cc(C(=O)NCc2ccc3c(c2)OCO3)c(=O)c2ccc(C)nc21,/,/,/,/,/,.
CCCC(=O)NC(c1cccc([N+](=O)[O-])c1)c1ccc2cccnc2c1O (stereo not drawn),/,.,-98,4µM,?,/
CCc1nc(N=Nc2c(O)[nH]c3ccccc23)c2c3c(sc2n1)CCC3,.,.,?,16µM,10µM,.
Cn1c(=O)cc(OCCCC(=O)Nc2ccc(F)cc2)c2ccccc21,.,.,.,.,.,.
